Results from PubChem BioAssay AID1159580 (chemical genetic matrix, 2015).
Values joined by “and” are separate entries in the source; they are usually repeats but may differ in a detail not shown here. Identical values can stand only once. In all, about 5,500 compounds went through this assay and about 2,000 (36%) were called active. About 18% were inconclusive and are not listed. Rule as the data show it: active = normalized growth mostly below about 0.91 (no sharp cut-off); inconclusive = no clear call, values can overlap the other calls; inactive = mostly above about 0.92. This is one part of the list.

Assay: chemical genetic growth profiling, strain panel (AID 1159580);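 also: tested at 20 µM; growth read once vehicle control cultures reached saturation at 30 °C; 1 = growth at the plate median or of vehicle wells; lower values mean less growth of the strain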
Conditions: S. cerevisiae deletion strains, growth OD

Measured: normalized growth

C/C=C1\[C@H]2C=C(C)C[C@]1(N)c1ccc(=O)[nH]c1C2
inactive: locus YAL013W, strain DEP1, hits give low values 1.01 | locus YAL021C, strain ccr4, hits give low values 1 | locus YAL026C, strain drs2, hits give low values 1.03 | locus YAL030W, strain snc1, hits give low values 1.02 | locus YBL061C, strain skt5, hits give low values 1.01 | locus YBR009C, strain hhf1, hits give low values 1.03 | locus YBR021W, strain FUR4, hits give low values 1.01 | locus YBR023C, strain chs3, hits give low values 1.02 | locus YBR171W, strain sec66, hits give low values 1.03 | locus YBR229C, strain ROT2, hits give low values 1.01 | locus YBR231C, strain swc5, hits give low values 1.02 | locus YBR279W, strain paf1, hits give low values 1.02 | locus YCL011C, strain gbp2, hits give low values 1.02 | locus YCL016C, strain dcc1, hits give low values 1.01 | locus YCL029C, strain bik1, hits give low values 1.02 | locus YCL061C, strain MRC1, hits give low values 1.02 | locus YCL069W, strain vba3, hits give low values 1.02 | locus YCR088W, strain abp1, hits give low values 1.02 | locus YDL005C, strain med2, hits give low values 1.04 | locus YDL035C, strain GPR1, hits give low values 1.01 | locus YDL040C, strain nat1, hits give low values 1.01 | locus YDL074C, strain BRE1, hits give low values 1.01 | locus YDL101C, strain DUN1, hits give low values 1.01 | locus YDL134C, strain PPH21, hits give low values 1.01 | locus YDL185W, strain tfp1, hits give low values 1.02 | locus YDL192W, strain arf1, hits give low values 1.02 | locus YDR001C, strain nth1, hits give low values 1.01 | locus YDR069C, strain doa4, hits give low values 1.03 | locus YDR101C, strain arx1, hits give low values 1 | locus YDR137W, strain rgp1, hits give low values 1.01 | locus YDR150W, strain NUM1, hits give low values 1.02 | locus YDR159W, strain sac3, hits give low values 1.03 | locus YDR162C, strain NBP2, hits give low values 1.02 | locus YDR195W, strain ref2 0.989 | locus YDR297W, strain sur2, hits give low values 1.01 | locus YDR318W, strain mcm21, hits give low values 1.02 | locus YDR334W, strain swr1, hits give low values 1.03 | locus YDR335W, strain msn5, hits give low values 1.02 | locus YDR388W, hits give low values 1.01 | locus YDR392W, strain spt3, hits give low values 0.966 | locus YDR502C, strain sam2, hits give low values 1.01 | locus YEL003W, strain gim4, hits give low values 1.03 | locus YEL037C, strain rad23, hits give low values 1.02 | locus YEL061C, strain CIN8 (second series), hits give low values 1.03 | locus YEL061C, strain CIN8, hits give low values 1.01 | locus YER015W, strain faa2, hits give low values 1.02 | locus YER016W, strain bim1, hits give low values 1.03 | locus YER110C, hits give low values 1.01 | locus YER111C, strain swi4, hits give low values 1.03 | locus YER155C, strain BEM2 (second series), hits give low values 1.04 | locus YER155C, strain BEM2, hits give low values 1 | locus YER167W, strain BCK2, hits give low values 1.02 | locus YFR010W, strain ubp6, hits give low values 1.03 | locus YGL078C, strain dbp3, hits give low values 1.01 | locus YGL086W, strain mad1, hits give low values 1.01 | locus YGL167C, strain pmr1, hits give low values 1.02 | locus YGL173C, strain kem1, hits give low values 1.04 | locus YGL227W, strain vid30, hits give low values 1.03 | locus YGL240W, strain doc1, hits give low values 1.04 | locus YGL248W, strain PDE1, hits give low values 1.01 | locus YGL253W, strain hxk2, hits give low values 1.02 | locus YGR078C, strain PAC10, hits give low values 1.01 | locus YGR135W, strain pre9, hits give low values 1 | locus YGR229C, strain SMI1, hits give low values 1.01 | locus YGR252W, strain gcn5, hits give low values 1.01 | locus YHR013C, strain ard1, hits give low values 1.02 | locus YHR027C, strain rpn1, hits give low values 1.03 | locus YHR030C, strain SLT2, hits give low values 1 and 1.02 | locus YHR079C, strain IRE1 (second series), hits give low values 1.01 | locus YHR079C, strain IRE1, hits give low values 1.01 | locus YHR094C, strain hxt1, hits give low values 1.01 | locus YHR129C, strain ARP1, hits give low values 1 | locus YHR142W, strain chs7, hits give low values 0.992 | locus YHR200W, strain rpn10, hits give low values 1.02 | locus YIL066C, strain RNR3, hits give low values 1.02 | locus YIL073C, strain SPO22, hits give low values 1.08 | locus YIL125W, strain kgd1, hits give low values 1.02 | locus YIR030C, strain dcg1, hits give low values 1.01 | locus YJL092W, strain hpr5, hits give low values 1.03 | locus YJL095W, strain BCK1 (second series), hits give low values 1.01 | locus YJL095W, strain BCK1, hits give low values 0.989 and 0.995 | locus YJL115W, strain asf1, hits give low values 1.02 | locus YJL129C, strain trk1, hits give low values 1.02 | locus YJL134W, strain LCB3, hits give low values 1.01 | locus YJL154C, strain vps35, hits give low values 1.02 | locus YJL164C, strain tpk1, hits give low values 1.01 | locus YJL166W, strain qcr8, hits give low values 1.02 | locus YJL168C, strain set2, hits give low values 1.01 | locus YJL187C, strain SWE1 (second series), hits give low values 1 | locus YJL187C, strain SWE1, hits give low values 1.02 | locus YJR043C, strain POL32, hits give low values 1.01 | locus YJR066W, strain TOR1, hits give low values 0.96
